Drawing on paper PMC12820563, “FoxP3 forms a head-to-head dimer in vivo and stabilizes its multimerization on adjacent microsatellites”, this text covers binding signal for 33 sequences.

In all, about 16,000 sequences were measured (“rpm ratio (pull-down/input)”: median about 0.94, highest 2% from about 1.7 on). Only a selection was taken, and the highest values are over-represented in it overall.

The assay has as its target T1, MBP-FoxP1dN (Mus musculus, UniProt P58462 326-579).
T1 sequence: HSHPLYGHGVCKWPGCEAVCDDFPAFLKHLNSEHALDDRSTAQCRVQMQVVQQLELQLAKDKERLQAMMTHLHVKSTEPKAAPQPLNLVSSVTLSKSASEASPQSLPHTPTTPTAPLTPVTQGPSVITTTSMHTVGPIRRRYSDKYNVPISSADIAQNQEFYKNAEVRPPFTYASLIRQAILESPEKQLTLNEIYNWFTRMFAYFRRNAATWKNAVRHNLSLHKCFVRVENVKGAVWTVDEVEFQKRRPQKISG
Nature of the assay: PD-seq (MBP pull-down with sequencing); 20 mM Tris-HCl pH 7.5, 100 mM NaCl, 1.5 mM MgCl2, 0.4 uM protein, 0.1 uM dsDNA library, 30 min, room temperature, amylose pull-down; high values mean tight binding. As to conditions: protein: recombinant; tags: His6-MBP; chain copies: 2; dsDNA, one strand shown. The gist of the method:
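His6-MBP-tagged mouse FoxP3 or FoxP1 fragment lacking the N-terminus, expressed in E. coli, was mixed at 0.4 µM with 0.1 µM Klenow-filled double-stranded degenerate DNA library. Incubation was 30 min at room temperature in Tris pH 7.5 buffer with NaCl and MgCl2. Complexes were caught on amylose resin and washed three times; DNA was released with proteinase K, PCR-barcoded and Illumina-sequenced. Binding is reads-per-million enrichment, pull-down over input, with replicates pooled.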
As to “GATGATTGTTCTCCCAGCTGATGAATTCGTCTACTCGAGTAAACAAATTTTCCTAATCTTTCTGTTCAAGCGCCATCTAC”, the binding signal is 0.938 RPM ratio (pull-down/input).
Consider “GATGATTGTTCTCCCAGCTGATGAATTATGAGTCTCGAGTAAACAAATTTTCCTAATCTTTCTGTTCAAGCGCCATCTAC”, for which the binding signal is 0.886 RPM ratio (pull-down/input).
For the sequence “GATGATTGTTCTCCCAGCTGATGAATTGAATGGTTCGAGTAAACAAATTTTCCTAATCTTTCTGTTCAAGCGCCATCTAC”, the binding signal was 0.852 RPM ratio (pull-down/input).
As for “GATGATTGTTCTCCCAGCTGATGAATTGGTCAGGTCGAGTAAACAAATTTTCCTAATCTTTCTGTTCAAGCGCCATCTAC”, the binding signal was 0.794 RPM ratio (pull-down/input).
For “GATGATTGTTCTCCCAGCTGATGAATTCCCGCTTTCGAGTAAACAAATTTTCCTAATCTTTCTGTTCAAGCGCCATCTAC” the value was 0.937 RPM ratio (pull-down/input).
Turning to “GATGATTGTTCTCCCAGCTGATGAATTCTGTTATTCGAGTAAACAAATTTTCCTAATCTTTCTGTTCAAGCGCCATCTAC”, the binding signal is 1.78 RPM ratio (pull-down/input).
As for “GATGATTGTTCTCCCAGCTGATGAATTAGTGTCGTCGAGTAAACAAATTTTCCTAATCTTTCTGTTCAAGCGCCATCTAC”, the binding signal was 0.949 RPM ratio (pull-down/input).
On to “GATGATTGTTCTCCCAGCTGATGAATTCTGTGGATCGAGTAAACAAATTTTCCTAATCTTTCTGTTCAAGCGCCATCTAC”, for which the binding signal is 0.956 RPM ratio (pull-down/input).
Regarding “GATGATTGTTCTCCCAGCTGATGAATTACTGTTGTCGAGTAAACAAATTTTCCTAATCTTTCTGTTCAAGCGCCATCTAC”, the binding signal is 2.55 RPM ratio (pull-down/input).
For the sequence “GATGATTGTTCTCCCAGCTGATGAATTTATCGCTTCGAGTAAACAAATTTTCCTAATCTTTCTGTTCAAGCGCCATCTAC”, the binding signal was 1.1 RPM ratio (pull-down/input).
On to “GATGATTGTTCTCCCAGCTGATGAATTTTGGCGATCGAGTAAACAAATTTTCCTAATCTTTCTGTTCAAGCGCCATCTAC”, for which the binding signal was 0.955 RPM ratio (pull-down/input).
Consider “GATGATTGTTCTCCCAGCTGATGAATTGAGGTCCTCGAGTAAACAAATTTTCCTAATCTTTCTGTTCAAGCGCCATCTAC”, for which the binding signal was 0.772 RPM ratio (pull-down/input).
As to “GATGATTGTTCTCCCAGCTGATGAATTTTGAATTTCGAGTAAACAAATTTTCCTAATCTTTCTGTTCAAGCGCCATCTAC”, the binding signal is 0.984 RPM ratio (pull-down/input).
As for “GATGATTGTTCTCCCAGCTGATGAATTCTAATAGTCGAGTAAACAAATTTTCCTAATCTTTCTGTTCAAGCGCCATCTAC”, the binding signal is 0.905 RPM ratio (pull-down/input).
As for “GATGATTGTTCTCCCAGCTGATGAATTCATGTTGTCGAGTAAACAAATTTTCCTAATCTTTCTGTTCAAGCGCCATCTAC”, the binding signal was 2.26 RPM ratio (pull-down/input).
As to “GATGATTGTTCTCCCAGCTGATGAATTTTTTGCTTCGAGTAAACAAATTTTCCTAATCTTTCTGTTCAAGCGCCATCTAC”, the binding signal was 0.938 RPM ratio (pull-down/input).
Consider “GATGATTGTTCTCCCAGCTGATGAATTGTGTAATTCGAGTAAACAAATTTTCCTAATCTTTCTGTTCAAGCGCCATCTAC”, for which the binding signal was 1.32 RPM ratio (pull-down/input).
Consider “GATGATTGTTCTCCCAGCTGATGAATTAAAAGTCTCGAGTAAACAAATTTTCCTAATCTTTCTGTTCAAGCGCCATCTAC”, for which the binding signal is 0.816 RPM ratio (pull-down/input).
For “GATGATTGTTCTCCCAGCTGATGAATTTTTTTTGTCGAGTAAACAAATTTTCCTAATCTTTCTGTTCAAGCGCCATCTAC” the value was 0.87 RPM ratio (pull-down/input); for “GATGATTGTTCTCCCAGCTGATGAATTATGTTAATCGAGTAAACAAATTTTCCTAATCTTTCTGTTCAAGCGCCATCTAC”, 1.21 RPM ratio (pull-down/input); for “GATGATTGTTCTCCCAGCTGATGAATTTACCCTCTCGAGTAAACAAATTTTCCTAATCTTTCTGTTCAAGCGCCATCTAC”, 1.06 RPM ratio (pull-down/input).
With “GATGATTGTTCTCCCAGCTGATGAATTAATGTCCTCGAGTAAACAAATTTTCCTAATCTTTCTGTTCAAGCGCCATCTAC” the figure was 0.913 RPM ratio (pull-down/input).
For “GATGATTGTTCTCCCAGCTGATGAATTCGGGATTTCGAGTAAACAAATTTTCCTAATCTTTCTGTTCAAGCGCCATCTAC” the value was 0.851 RPM ratio (pull-down/input).
Consider “GATGATTGTTCTCCCAGCTGATGAATTGATATTATCGAGTAAACAAATTTTCCTAATCTTTCTGTTCAAGCGCCATCTAC”, for which the binding signal was 1.92 RPM ratio (pull-down/input).
As for “GATGATTGTTCTCCCAGCTGATGAATTAAACAAATCGAGTAAACAAATTTTCCTAATCTTTCTGTTCAAGCGCCATCTAC”, the binding signal is 2.02 RPM ratio (pull-down/input).
On to “GATGATTGTTCTCCCAGCTGATGAATTTTGAATATCGAGTAAACAAATTTTCCTAATCTTTCTGTTCAAGCGCCATCTAC”, for which the binding signal is 1.07 RPM ratio (pull-down/input).
Take “GATGATTGTTCTCCCAGCTGATGAATTTCGCATCTCGAGTAAACAAATTTTCCTAATCTTTCTGTTCAAGCGCCATCTAC”: the binding signal is 1.21 RPM ratio (pull-down/input).
For “GATGATTGTTCTCCCAGCTGATGAATTTGATGTGTCGAGTAAACAAATTTTCCTAATCTTTCTGTTCAAGCGCCATCTAC”, the binding signal is 1.16 RPM ratio (pull-down/input).
With “GATGATTGTTCTCCCAGCTGATGAATTGCTTTTTTCGAGTAAACAAATTTTCCTAATCTTTCTGTTCAAGCGCCATCTAC”, the binding signal was 1.45 RPM ratio (pull-down/input).
With “GATGATTGTTCTCCCAGCTGATGAATTTGCTGTTTCGAGTAAACAAATTTTCCTAATCTTTCTGTTCAAGCGCCATCTAC” the figure was 1.33 RPM ratio (pull-down/input).
“GATGATTGTTCTCCCAGCTGATGAATTTACCTACTCGAGTAAACAAATTTTCCTAATCTTTCTGTTCAAGCGCCATCTAC”: the binding signal is 1.24 RPM ratio (pull-down/input).
With “GATGATTGTTCTCCCAGCTGATGAATTAGTGTTATCGAGTAAACAAATTTTCCTAATCTTTCTGTTCAAGCGCCATCTAC” the figure was 1.8 RPM ratio (pull-down/input).
In the case of “GATGATTGTTCTCCCAGCTGATGAATTAAAGGAATCGAGTAAACAAATTTTCCTAATCTTTCTGTTCAAGCGCCATCTAC”, the binding signal was 0.934 RPM ratio (pull-down/input).
